# Source: PubChem
# A selection: hits, their analogues and other compounds. The true share with any hit is near 12%.
# Sfp PPTase inh: qHTS Assay for Inhibitors of Bacillus subtilis Sfp phosphopantetheinyl transferase (PPTase). 4'-phosphopantetheinyl transferase ffp (Bacillus subtilis), Q9F4F7. Biochemical Sfp PPTase activity, qHTS. AID 1490, 2009. hit rate 3.5% among 310,000. Potency, µM, for inactives: largest response in the series, negative = inhibition, hits mostly inhibitors;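 also: the enzyme is Sfp with the accession as filed and its product quenches rhodamine fluorescence; 0% = enzyme reaction without inhibitor and -100% = no enzyme wells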
#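 Fluorescence-quenching assay: 15 nM Sfp-PPTase preincubated 15 min at room temperature with compound, then 5 uM rhodamine-CoA and 12.5 uM BHQ-2-labelled YbbR peptide added. Fluorescence (ex 525/em 598 nm) read at start and after 30 min; difference gives rate.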
# JMJD2A Tudor: qHTS Assay for Inhibitors of JMJD2A-Tudor Domain; Lysine-specific demethylase 4A (Homo sapiens), O75164; AlphaScreen JMJD2A-Tudor / H3K4me3 peptide binding; Potency, µM (series often up to 114 µM), inactives show at the highest dose activity change, negative = inhibition, most hits filed as inhibitors; hit rate 4.4% among 390,000; AID 504339, 2011; also: % is scaled to controls: 0 for no effect and ±100 for the full control effect; nearly all actives have a fitted effect of over 50% in size
# HP1b chromo inh: HTS for Inhibitors of HP1-beta Chromodomain Interactions with Methylated Histone Tails. Chromobox protein homolog 1 (Homo sapiens), P83916. Potency, µM (series often up to 114 µM), for inactives: at the top dose activity change, negative = inhibition, usual class: inhibitors. hit rate 0.56% among 390,000. AlphaScreen HP1-beta / biotin-H3K9me3 peptide binding. AID 540317, 2011; also: nearly all actives have a fitted effect of over 70% in size
# Target sequence (P83916 whole entry, looked up): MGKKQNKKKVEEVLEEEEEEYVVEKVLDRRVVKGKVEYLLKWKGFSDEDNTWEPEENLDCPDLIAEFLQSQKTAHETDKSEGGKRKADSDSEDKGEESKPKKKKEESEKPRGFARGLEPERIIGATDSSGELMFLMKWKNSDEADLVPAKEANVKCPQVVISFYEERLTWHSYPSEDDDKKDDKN
#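 Compound inhibition of the preformed complex between 50 nM HP1-beta and 50 nM biotinylated H3K9me3 peptide was read by AlphaScreen. Buffer was PBS pH 7.4 with 0.01% Tween-20. Incubations ran 30 min at room temperature, with 10 ug/mL donor/acceptor beads.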
# L3MBTL1 inh: qHTS Assay for the Inhibitors of L3MBTL1. Lethal(3)malignant brain tumor-like protein 1 (Homo sapiens), Q9Y468. AlphaScreen L3MBTL1–H3K9me1 peptide binding. Potency, µM (highest dose often 57.1 µM), inactives show at the highest dose activity, negative = inhibition, usual class: inhibitors. hit rate 0.66% among 230,000. AID 485360, 2010; also: % is scaled to controls: 0 for no effect and ±100 for the full control effect; nearly all actives have a fitted effect of over 60% in size
#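 L3MBTL1 50 nM + b-AHA-H3(1-15)K9me1 75 nM, 30 min RT; compound added, 30 min RT; streptavidin donor/Ni-chelate acceptor beads 10 ug/mL each final, 30 min RT dark; AlphaScreen read.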
# BAZ2B block: qHTS Assay for Inhibitors of BAZ2B | Bromodomain adjacent to zinc finger domain protein 2B (Homo sapiens), Q9UIF8 | AlphaScreen BAZ2B-H3K14Ac peptide displacement | Potency, µM (doses to about 114 µM), inactives show at the top dose activity change, negative = inhibition, actives largely listed as inhibitors | hit rate 4.4% among 360,000 | AID 504333, 2011; also: % is scaled to controls: 0 for no effect and ±100 for the full control effect; nearly all actives have a fitted effect of over 60% in size
#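 Protein-peptide AlphaScreen: BAZ2B 50 nM, b-H3K14Ac 50 nM, 1x PBS pH 7.4 + 0.01% Tween-20. Preincubation 30 min RT; cpd 30 min RT (top 110 uM); beads 20 min RT, light-protected.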
# G9a block: qHTS Assay for Inhibitors of Histone Lysine Methyltransferase G9a; G9a H3K9 monomethylation, AlphaScreen, 2 h; AID 504332, 2011; Histone-lysine N-methyltransferase EHMT2 (Homo sapiens), Q96KQ7; hit rate 8.8% among 350,000; Potency, µM (titrated, usually from 102 µM), without a hit: at the top dose activity, negative = inhibition, actives largely listed as inhibitors; also: % is scaled to controls: 0 for no effect and ±100 for the full control effect; nearly all actives have a fitted effect of over 75% in size
# Target sequence (Q96KQ7 913-1193 limits assumed): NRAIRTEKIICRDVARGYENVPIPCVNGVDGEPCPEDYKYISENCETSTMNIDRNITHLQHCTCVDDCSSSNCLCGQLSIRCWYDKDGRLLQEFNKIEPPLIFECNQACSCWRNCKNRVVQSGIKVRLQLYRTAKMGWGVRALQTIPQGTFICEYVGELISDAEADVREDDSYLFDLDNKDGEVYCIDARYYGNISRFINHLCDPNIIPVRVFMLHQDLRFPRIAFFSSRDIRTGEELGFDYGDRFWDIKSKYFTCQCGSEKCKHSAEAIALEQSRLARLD
#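 Step 1: enzyme (final 20 nM) with compound, 15 min RT. Step 2: substrate peptide 500 nM and SAM 20 uM, 2 h RT. Step 3: anti-H3K9me1 antibody and AlphaScreen beads, 10 min, then plate read.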
# Active calls of the source: *; ? = inconclusive; / = no result shown; [ ] = remark or other dose. Calls follow the shape of the dose curve; as a rule, active = well fitted curve in the direction sought with a large enough effect; inconclusive = small, poorly fitted or top-dose-only effect, or another doubt; inactive = no such curve, though single readings can be large; an effect the other way counts as inactive or inconclusive. Potency is read from the fitted curve at half-maximal effect.
SMILES,Sfp PPTase inh,JMJD2A Tudor,HP1b chromo inh,L3MBTL1 inh,BAZ2B block,G9a block
Cn1cnc(S(=O)(=O)Nc2ccccc2N2CCOCC2)c1,-3%,-12%,-1%,1%,2%,-6%
Cc1ccc(C(=O)CSc2ccccn2)cc1,50µM*,8%,25%,10%,11%,8.9µM*
CCOC(=O)C1=C(COC(=O)c2cc(Br)c(Br)s2)NC(=O)NC1C (stereo not drawn),/,-29%,2%,-8%,-7%,?
Cc1ccc(C(=O)c2ccccc2C(=O)O)c(O)c1,5%,-23%,27%,4%,-3%,-13%
Cc1c(NC(=O)c2cn3ccccc3n2)cccc1-n1cnnn1,12%,20µM*,14%,-1%,-11%,?
COc1ccc2[nH]c(=O)c(CN(c3ccccc3)S(=O)(=O)c3ccccc3)cc2c1,4%,-8%,27%,/,-15%,12%
CSCCC(NC(=O)c1cc(CC(C)C)oc1C)C(=O)O (stereo not drawn),-2%,-9%,65%,3%,-6%,-10%[59 µM]
COCCN(C(=S)Nc1ccc(OC)c(Cl)c1)C1CCN(C(C)C)CC1,40µM*,-14%,19%,/,-20%,?
COC(=O)C1=C(C)N(Cc2ccc(OC)cc2)C(=O)/C1=C\c1ccco1,-9%,40µM*,?,-29%,13µM*,10µM*
Cc1nn(C)c2c1c(-c1ccccc1)cc(=O)n2C(C)C(=O)NCCc1ccc(Cl)cc1 (stereo not drawn),/,-19%,-22%,/,-12%,8%[59 µM]
COc1ccc(CNc2nc(-c3ccco3)nn2S(=O)(=O)c2ccc3ccccc3c2)cc1OC,/,-27%,10%,/,?,?
CC(=O)Nc1nonc1NC(=O)CSC1=NCCS1,-6%,-30%,50%,38%,10%,56µM*
NNC(=O)c1nc[nH]c1C(=O)Nc1ccccc1,25%,?,49%,-2%,1.3µM*,?
COc1ccc(NS(=O)(=O)c2cc(C(=O)N3CCN(C/C=C/c4ccccc4)CC3)ccc2C)cc1,/,?,-10%,-12%,50µM*,14µM*
COc1ccc(CC(=O)NCc2n[nH]c(=S)n2-c2ccc(Br)cc2)cc1,15%,-18%[11.4 µM],-6%,/,-22%,?
COC(=O)CC(=O)CSc1nc2cc(C(=O)NC(C)C)ccc2c(=O)n1CCc1ccccc1,/,11%,50%,/,-3%,12%[59 µM]
CC1Cc2cc(/C(O)=C3/C(=O)C(=O)N(Cc4ccco4)C3c3cccs3)ccc2O1 (stereo not drawn),28µM*,-22%,27%,-9%,?,-10%[12.7 µM]
O=S1(=O)CCS(=O)(=O)C1c1ccccc1,/,-2%,40%,/,/,/
Cc1ccccc1C(=O)N1CCC(C(=O)Nc2ccc(F)cc2F)CC1,/,2%,27%,/,1%,8%[59 µM]
CCCCc1c(O)n(-c2ccccc2)[nH]c1=O,-18%,/,/,/,/,11µM*
c1ccc2c(c1)nc(NC1CCCCC1)c1nncn12,-16%,-12%,24%,12%,-3%,45µM*
O=c1c2c3c(sc2n2c(=S)[nH]nc2n1-c1ccccc1)CCC3,-20%,3.2µM*,4%,/,-2%,/
COCCCN(CC(=O)O)S(=O)(=O)c1cccc(Cl)c1,29%,-6%,33%,15%,-1%,50µM*
Cn1cc(CNC(=O)CC2C(=O)NCCN2CC(C)(C)C)cn1 (stereo not drawn),14%,-4%,10%,4%,2%,50µM*
COc1cccc(-n2c(SCC(=O)O)nnc2-c2cccnc2)c1,12%,-18%,31%,-4%,1%,56µM*
SMILES,Sfp PPTase inh,JMJD2A Tudor,HP1b chromo inh,L3MBTL1 inh,BAZ2B block,G9a block
O=C(Cn1ccc2cc(S(=O)(=O)N3CCCC3)ccc21)NCc1ccco1,5%,79µM*,-18%,/,-11%[57.1 µM],?
COC(=O)c1ccc2c(=O)n(NC(C)=O)c(=S)[nH]c2c1,4µM*,3.5µM*,?,/,50µM*,?
COc1cccc(C(=O)NCCS(=O)(=O)NCc2cccs2)c1,/,-2%,9%,5%,-6%,35µM*
Cc1ccc(C)c(S(=O)(=O)N2CCCCC2CCNC(=O)C(=O)NCc2ccccc2)c1 (stereo not drawn),/,-8%,-1%,-1%,-7%,-1%
Oc1ccccc1C1=Nc2ncnn2C(c2ccccc2)C1 (stereo not drawn),0%,-23%,2%,7%,-25%,18µM*
CN(C)C(CNc1ccc(S(C)(=O)=O)cc1[N+](=O)[O-])Cc1ccccc1 (stereo not drawn),25%,-30%,-8%,/,-20%,-4%[59 µM]
O=C(O)Cc1sc(Nc2ccccc2)nc1-c1cccs1,50µM*,-15%,-26%,/,-26%,0%[12.7 µM]
Cc1ccc2nc(/C(C#N)=C/c3ccc(-c4ccccc4C(=O)O)o3)[nH]c2c1,9%,-19%,24%,/,?,?
O=C(Nc1cccc(CNCCc2c[nH]c3ccccc23)c1)c1ccccc1Cl,?,45µM*,1%,/,50µM*,28µM*
COc1ccc(SCC(Cc2ccccc2)N2CCN(CC(C)C)CCC2=O)cc1 (stereo not drawn),-22%,136%,181%,/,/,/
Cc1ccn2c(NC3CCCCC3)c(-c3cccc(-c4cccc(Cl)c4)c3)nc2c1,/,?,-5%,-11%,?,-2%[2.33 µM]
COc1ccccc1NS(=O)(=O)c1cc(NC(=O)c2cccs2)ccc1N1CCCCC1,17%,-19%,-6%,-9%,-21%,-12%[59 µM]
COC1(C)CC2C(CC1OC(=O)c1cc([N+](=O)[O-])cc([N+](=O)[O-])c1)C2(C)C (stereo not drawn),?,25µM*,?,-21%,7.1µM*,13µM*
Cc1sc(NC(=O)CCCC(=O)O)c(C(N)=O)c1-c1ccccc1,2%,-23%,-33%,/,0%,25µM*
CCc1ccc2[nH]c(=O)c(CN(CCN(CC)CC)C(=S)NCc3ccco3)cc2c1,79µM*,?,4%,-20%,-34%,/
COc1ccc(C(=O)NC(=S)Nc2ccc(CN3CCOCC3)cc2)cc1OC,4%,?,12%,-12%,-30%,?
O=C1NC(=O)C2C1C(c1cccs1)NN2Cc1ccccc1 (stereo not drawn),-14%,-28%,14%,9%,?,50µM*
O=C(NC(=S)N1CCCc2ccccc21)c1ccc(Br)cc1,45µM*,?,1%,-7%,-32%,45µM*
O=S(=O)(NCCc1ccccc1)c1ccc(Br)cc1,-1%,21%,64%,6%,9%,27%
C[N+]1(CCCCSc2ccc(O)cc2)CCCCC1,2%,-3%,3%,5%,?,?
Cc1nn2c(nc1=O)NNC2(C)C(C)(C)C (stereo not drawn),35µM*,-1%[11.4 µM],28%,4%,-22%,25%
C=CCOc1ccccc1C(=O)/C=C1/C(=O)Nc2ccccc21,79µM*,?,-13%,/,-34%,?
